In publication PMC5540273 (PLoS ONE, 2017):

Tests used:
Conditions in all cases: concentration: 1 μM, replicates: in singlicate; n = 1
[1] = system: EPHA1
[2] = system: EPHA2
[3] = system: EPHA3
[4] = system: EPHA4
[5] = system: EPHA5
[6] = system: EPHA6
[7] = system: EPHA7
[8] = system: EPHA8
[9] = system: EPHB1
[10] = system: EPHB2
[11] = system: EPHB3
[12] = system: EPHB4
[13] = system: EPHB6
[14] = system: ERBB2
[15] = system: ERBB3
[16] = system: ERBB4
[17] = system: T1, ERK1
T1 construct: gene MAPK3

[18] = system: T2, ERK2
T2 construct: gene MAPK1

[19] = system: T3, ERK3
T3 construct: gene MAPK6

[20] = system: T4, ERK4
T4 construct: gene MAPK4
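Also: KINOMEscan kinase panel screen.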

## O=C(Nc1ccc2c(c1)OCO2)NC1CCN(c2ccnc(NCc3ccc(F)cc3)n2)CC1 [GSK1379859]
[1]
  %Inh: 8%
[2]
  %Inh: 0%
[3]
  %Inh: 0%
[4]
  %Inh: 13%
[5]
  %Inh: 0%
[6]
  %Inh: 8%
[7]
  %Inh: 1%
[8]
  %Inh: 0%
[9]
  %Inh: 0%
[10]
  %Inh: 37%
[11]
  %Inh: 15%
[12]
  %Inh: 0%
[13]
  %Inh: 4%
[14]
  %Inh: 35%
[15]
  %Inh: 0%
[16]
  %Inh: 43%
[17]
  %Inh: 0%
[18]
  %Inh: 0%
[19]
  %Inh: 9%
[20]
  %Inh: 3%

## COc1ccc(-c2cc3c(C)nc(N)nc3n([C@H]3CC[C@H](OCCO)CC3)c2=O)cn1
[1]
  %Inh: 13%
[2]
  %Inh: 0%
[3]
  %Inh: 0%
[4]
  %Inh: 12%
[5]
  %Inh: 11%
[6]
  %Inh: 11%
[7]
  %Inh: 0%
[8]
  %Inh: 0%
[9]
  %Inh: 0%
[10]
  %Inh: 0%
[11]
  %Inh: 16%
[12]
  %Inh: 5%
[13]
  %Inh: 4%
[14]
  %Inh: 13%
[15]
  %Inh: 0%
[16]
  %Inh: 0%
[17]
  %Inh: 0%
[18]
  %Inh: 14%
[19]
  %Inh: 0%
[20]
  %Inh: 16%

## CN1C(=O)C(Nc2cc(Cl)c(O)c(Cl)c2)=C(c2ccc(Cl)cc2)C1=O [SB-404321]
[1]
  %Inh: 0%
[2]
  %Inh: 0%
[3]
  %Inh: 4%
[4]
  %Inh: 0%
[5]
  %Inh: 8%
[6]
  %Inh: 0%
[7]
  %Inh: 0%
[8]
  %Inh: 0%
[9]
  %Inh: 0%
[10]
  %Inh: 15%
[11]
  %Inh: 0%
[12]
  %Inh: 0%
[13]
  %Inh: 0%
[14]
  %Inh: 24%
[15]
  %Inh: 0%
[16]
  %Inh: 0%
[17]
  %Inh: 0%
[18]
  %Inh: 9%
[19]
  %Inh: 0%
[20]
  %Inh: 0%

## Cc1cccc(-c2nc(Nc3ccc4c(cnn4C)c3)c3ccccc3n2)n1 [GW876731]
[1]
  %Inh: 6%
[2]
  %Inh: 0%
[3]
  %Inh: 0%
[4]
  %Inh: 0%
[5]
  %Inh: 1%
[6]
  %Inh: 0%
[7]
  %Inh: 0%
[8]
  %Inh: 0%
[9]
  %Inh: 3%
[10]
  %Inh: 6%
[11]
  %Inh: 0%
[12]
  %Inh: 0%
[13]
  %Inh: 13%
[14]
  %Inh: 0%
[15]
  %Inh: 0%
[16]
  %Inh: 8%
[17]
  %Inh: 0%
[18]
  %Inh: 0%
[19]
  %Inh: 0%
[20]
  %Inh: 0%

## COc1cc2ncn(-c3cc(OCc4ccncc4)c(C(N)=O)s3)c2cc1OC [GSK336313]
[1]
  %Inh: 21%
[2]
  %Inh: 0%
[3]
  %Inh: 12%
[4]
  %Inh: 0%
[5]
  %Inh: 0%
[6]
  %Inh: 0%
[7]
  %Inh: 4%
[8]
  %Inh: 0%
[9]
  %Inh: 7%
[10]
  %Inh: 0%
[11]
  %Inh: 0%
[12]
  %Inh: 10%
[13]
  %Inh: 22%
[14]
  %Inh: 0%
[15]
  %Inh: 0%
[16]
  %Inh: 22%
[17]
  %Inh: 0%
[18]
  %Inh: 0%
[19]
  %Inh: 28%
[20]
  %Inh: 46%

## O=C(Nc1n[nH]c2cc(-c3ccccc3F)ccc12)C1CC1 [SB-733371]
[1]
  %Inh: 22%
[2]
  %Inh: 0%
[3]
  %Inh: 19%
[4]
  %Inh: 0%
[5]
  %Inh: 0%
[6]
  %Inh: 5%
[7]
  %Inh: 0%
[8]
  %Inh: 22%
[9]
  %Inh: 4%
[10]
  %Inh: 0%
[11]
  %Inh: 0%
[12]
  %Inh: 5%
[13]
  %Inh: 0%
[14]
  %Inh: 0%
[15]
  %Inh: 0%
[16]
  %Inh: 18%
[17]
  %Inh: 0%
[18]
  %Inh: 0%
[19]
  %Inh: 0%
[20]
  %Inh: 0%

## CCC(=O)c1c(-c2ccccc2)c2cc(Cl)ccc2c(=O)n1Cc1ccc(C(=O)O)cc1
[1]
  %Inh: 0%
[2]
  %Inh: 0%
[3]
  %Inh: 7%
[4]
  %Inh: 7%
[5]
  %Inh: 0%
[6]
  %Inh: 6%
[7]
  %Inh: 0%
[8]
  %Inh: 4%
[9]
  %Inh: 9%
[10]
  %Inh: 0%
[11]
  %Inh: 5%
[12]
  %Inh: 0%
[13]
  %Inh: 0%
[14]
  %Inh: 16%
[15]
  %Inh: 0%
[16]
  %Inh: 0%
[17]
  %Inh: 0%
[18]
  %Inh: 5%
[19]
  %Inh: 0%
[20]
  %Inh: 0%

## O=C1NC(=O)C(c2ccccc2)=C1Nc1cccc(O)c1 [SB-390534]
[1]
  %Inh: 24%
[2]
  %Inh: 0%
[3]
  %Inh: 8%
[4]
  %Inh: 0%
[5]
  %Inh: 0%
[6]
  %Inh: 10%
[7]
  %Inh: 16%
[8]
  %Inh: 0%
[9]
  %Inh: 0%
[10]
  %Inh: 0%
[11]
  %Inh: 0%
[12]
  %Inh: 0%
[13]
  %Inh: 0%
[14]
  %Inh: 0%
[15]
  %Inh: 0%
[16]
  %Inh: 3%
[17]
  %Inh: 0%
[18]
  %Inh: 0%
[19]
  %Inh: 0%
[20]
  %Inh: 0%

## CCc1nc(-c2cccc(C)c2)c(-c2ccncc2)s1
[1]
  %Inh: 0%
[2]
  %Inh: 17%
[3]
  %Inh: 4%
[4]
  %Inh: 6%
[5]
  %Inh: 2%
[6]
  %Inh: 0%
[7]
  %Inh: 0%
[8]
  %Inh: 0%
[9]
  %Inh: 8%
[10]
  %Inh: 2%
[11]
  %Inh: 7%
[12]
  %Inh: 14%
[13]
  %Inh: 0%
[14]
  %Inh: 48%
[15]
  %Inh: 0%
[16]
  %Inh: 5%
[17]
  %Inh: 0%
[18]
  %Inh: 12%
[19]
  %Inh: 0%
[20]
  %Inh: 12%

## Cl.NS(=O)(=O)c1cccc(Nc2cc(-c3ccc(F)cc3)n[nH]2)c1 [GW824645]
[1]
  %Inh: 0%
[2]
  %Inh: 0%
[3]
  %Inh: 0%
[4]
  %Inh: 0%
[5]
  %Inh: 0%
[6]
  %Inh: 0%
[7]
  %Inh: 0%
[8]
  %Inh: 21%
[9]
  %Inh: 0%
[10]
  %Inh: 0%
[11]
  %Inh: 0%
[12]
  %Inh: 0%
[13]
  %Inh: 0%
[14]
  %Inh: 4%
[15]
  %Inh: 17%
[16]
  %Inh: 0%
[17]
  %Inh: 0%
[18]
  %Inh: 0%
[19]
  %Inh: 0%
[20]
  %Inh: 0%
